Screens: PubChem BioAssay, The Scripps Research Institute Molecular Screening Center
PAFAH2 inh: inhibitors of human PAFAH2; 340,000 tested, 0.99% active; inhibition, % at 3.39 µM; recombinant PAFAH2, FP-rhodamine activity probe, fluorescence polarization;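 active = inhibition above the mean over all tested compounds plus 3 SD, cut at about 30% in these data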;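 note: inhibitors block probe labeling of enzyme so polarization drops; 0% = enzyme with DMSO and 100% = wells lacking PAFAH2 protein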
LYPLA2 inh: LYPLA2 (human) inhibition in PME1 counter-screen | recombinant LYPLA2, FP-Rh probe fluorescence polarization | 320,000 tested, 0.38% active | inhibition, % at 5.9 µM;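 active = inhibition above the screen-wide mean plus 3 SD, limit set per campaign, cut at about 26% in these data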;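 note: 0% = LYPLA2 with DMSO and 100% = wells lacking LYPLA2 enzyme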
Target sequence (O95372 whole entry, looked up): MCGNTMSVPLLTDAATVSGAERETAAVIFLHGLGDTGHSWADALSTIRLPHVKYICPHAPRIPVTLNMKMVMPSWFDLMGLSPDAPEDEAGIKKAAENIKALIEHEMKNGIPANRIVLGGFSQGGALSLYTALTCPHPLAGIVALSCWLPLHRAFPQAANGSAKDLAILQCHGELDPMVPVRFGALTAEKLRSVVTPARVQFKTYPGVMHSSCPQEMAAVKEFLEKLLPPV
pPAFAH inh: inhibitors of human plasma PAF acetylhydrolase (pPAFAH) | 330,000 tested, 1.5% active | recombinant pPAFAH, FP-rhodamine probe fluorescence polarization | Q13093 | AID 463082 | inhibition, % at 3.39 µM;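 active = inhibition above the mean inhibition across the screen plus 3 SD, cut at about 25% in these data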;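 note: inhibitors block binding of the rhodamine activity-based probe so polarization drops; 0% = enzyme with DMSO and 100% = wells lacking pPAFAH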
PAFAH1B2 inh: PAFAH1B2 (human) inhibition; 340,000 tested, 1.2% active; recombinant PAFAH1B2, FP-rhodamine activity probe, fluorescence polarization; AID 492953; inhibition, % at 3.39 µM; P68402;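 active = inhibition above the mean of all tested compounds plus 3 SD, cut at about 24% in these data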;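 note: 0% = enzyme with DMSO and 100% = wells lacking PAFAH1B2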
Target sequence (P68402 whole entry, looked up): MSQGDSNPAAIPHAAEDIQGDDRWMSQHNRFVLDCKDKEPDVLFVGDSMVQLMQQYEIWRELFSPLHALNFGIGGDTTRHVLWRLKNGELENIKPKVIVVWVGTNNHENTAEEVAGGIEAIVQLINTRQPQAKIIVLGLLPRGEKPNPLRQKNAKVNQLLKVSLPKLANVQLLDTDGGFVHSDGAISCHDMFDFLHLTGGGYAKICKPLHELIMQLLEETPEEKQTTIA
LYPLA1 counter: LYPLA1 (human) inhibition in PME1 counter-screen | O75608 | recombinant LYPLA1, FP-Rh probe fluorescence polarization | inhibition, % at 5.9 µM | 320,000 tested, 0.16% active;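 active = inhibition above the mean of all tested compounds plus 3 SD, set per campaign, cut at about 14% in these data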;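 note: inhibitors block serine hydrolase probe labeling of LYPLA1 so polarization falls; 0% = enzyme with DMSO and 100% = wells lacking LYPLA1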
PAFAH1B3 FP inh: blocks human PAF acetylhydrolase 1B catalytic subunit 3 | inhibition, % at 3.39 µM | recombinant PAFAH1B3, FP-rhodamine probe, fluorescence polarization | 340,000 tested, 0.28% active | AID 492972 | Q15102;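 active = inhibition above the screen-wide average of all tested compounds plus 3 SD, cut at about 25% in these data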;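 note: 0% = enzyme with DMSO only and 100% = wells lacking PAFAH1B3 protein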
Target sequence (Q15102 whole entry, looked up): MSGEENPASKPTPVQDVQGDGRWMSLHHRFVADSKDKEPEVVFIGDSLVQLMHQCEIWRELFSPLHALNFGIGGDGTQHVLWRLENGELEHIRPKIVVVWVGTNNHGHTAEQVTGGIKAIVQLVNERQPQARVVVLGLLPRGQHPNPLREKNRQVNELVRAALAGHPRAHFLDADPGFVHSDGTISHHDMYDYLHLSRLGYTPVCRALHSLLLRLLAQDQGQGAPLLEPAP
PAFAH2 FP conf: confirmation of human PAFAH2 inhibitors. recombinant PAFAH2, FP-rhodamine activity probe, fluorescence polarization. 2,300 tested, 65% active. inhibition, % at 3.39 µM. AID 493030. shares compounds with PAFAH2 inh;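 active = mean inhibition over three repeats above a set limit taken from the earlier primary screen, cut at about 30% in these data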;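 note: inhibitor blocks binding of rhodamine activity probe so polarization falls; 0% = enzyme with DMSO and 100% = wells lacking PAFAH2 protein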
* marks the source's active call; other numbers are inactive results; x = no result shown. Rows were chosen to be rich in hits. Some 2.9% of all compounds tested hit in one or more screens of this group.

SMILES	PAFAH2 inh	LYPLA2 inh	pPAFAH inh	PAFAH1B2 inh	LYPLA1 counter	PAFAH1B3 FP inh	PAFAH2 FP conf
O=C(Nc1nnc(C2CC2)s1)c1cc(-c2ccccc2)nn1-c1ccccc1	-2.2	-4.8	4.7	15.2	-0.5	-2.2	x
O=C(OCc1nnc(-c2ccccc2)o1)c1ccc2c(c1)OCCO2	75.5*	7.2	9.9	-1.3	-2.9	-0.7	60.2*
COc1cccc(/C=N/NC(=O)c2c(C)nc3ccc(Br)cn23)c1O	12.5	-1.4	24.1	10.8	0.8	5.9	x
COc1cc(/C=C2\SC(=O)N(c3ccccc3Cl)C2=O)cc([N+](=O)[O-])c1O	36.2*	x	x	14.0	x	19.7	22.9
Cc1ccc(C(=O)OCc2nnc(-c3ccccc3)o2)o1	43.6*	3.9	5.0	-0.5	2.8	-3.4	33.4*
COc1ccc(NC(=O)CN(C)CC(=O)NCC2CCCCC2)cc1	3.3	x	x	4.5	x	12.2	x
O=C(CCS(=O)(=O)Cc1ccccc1)N1CCN(c2ccccc2)CC1	7.9	-0.1	10.7	2.3	-2.9	-1.2	x
Cc1cccc(C(=O)O/N=C2\CCS(=O)(=O)c3sccc32)c1	77.9*	3.7	16.4	3.8	-3.8	6.5	76.7*
COCCN(CC1CCCN(C2Cc3ccccc3C2)C1)C(=O)CSC (stereo unspecified)	36.9*	1.7	-2.5	1.6	6.0	0.5	22.6
Cc1cccc(C)c1NC(=O)COC(=O)/C=C/c1ccc(S(=O)(=O)N2CCOCC2)cc1	44.9*	x	0.5	8.4	x	8.2	29.5
Fc1ccc(-c2nnc(SCc3ncc(-c4ccccc4)o3)n2CC2CCCO2)cc1 (stereo unspecified)	2.1	5.8	6.2	4.0	5.6	4.3	x
CC(=O)N(C1=C(N)C(=O)c2ccccc2C1=O)c1ccccc1	2.8	3.6	5.1	12.4	1.9	13.1	x
CC1=C(C#N)C(=O)NC(=O)/C1=C\c1ccc(-c2cc(C)c(C)cc2[N+](=O)[O-])o1	31.7*	x	x	24.1	x	17.3	14.4
c1ccc(C2[C@H]3CN(CC4CCCCC4)[C@H](c4ccccc4)C34CC2(c2cccnc2)C4)cc1 (stereo partly specified)	55.7*	0.1	4.1	2.0	2.3	17.3	-2.2
Cc1ccc(CN2C(=O)C(=O)N(CC(N)=O)C2=O)cc1	-8.3	1.1	0.1	0.1	4.3	5.9	x
O=C(NNC(=O)C1CCN(S(=O)(=O)c2ccc(Cl)cc2)CC1)c1ccc(Cl)cc1	5.1	2.6	-1.1	12.8	-4.8	8.0	x
O=C(O/N=C1\CCS(=O)(=O)c2sccc21)c1ccc(F)cc1	52.1*	5.2	2.3	2.9	0.2	-2.1	55.3*
O=C(Nc1cc([N+](=O)[O-])ccc1O)c1cccc([N+](=O)[O-])c1	6.5	1.6	5.0	2.7	1.4	11.1	x
COc1ccc(C(=O)OCC2CC(c3ccccc3)N(C)O2)cc1 (stereo unspecified)	56.3*	0.0	11.3	3.5	0.0	12.9	44.7*
O=C(COC(=O)c1ccc(CO)cc1)Nc1ccc2ccccc2c1	80.5*	-9.5	-5.5	-0.2	-2.9	-1.2	71.4*
Cc1ccc(C(=O)OCc2nnc(-c3ccc(Br)cc3)o2)cc1	72.4*	10.6	10.3	0.1	-1.8	8.3	58.4*
O=C(O)C1C2C=CC(C2)C1C(=O)OCC1CCCO1 (stereo unspecified)	3.0	-3.1	-0.1	1.8	2.3	1.4	x
O=C(COC(=O)c1cc(Cl)ccc1[N+](=O)[O-])NCc1ccc(Cl)cc1Cl	30.0*	6.5	1.3	9.4	0.7	5.0	25.4
O=C(COC(=O)c1ccco1)NCc1ccc(Cl)cc1Cl	69.3*	x	-3.0	3.8	x	6.6	51.2*
Cc1ccc2c(CN3C(=O)NC(C)(c4ccc5c(c4)OCO5)C3=O)cc(=O)oc2c1 (stereo unspecified)	8.8	-1.6	0.7	3.1	-2.3	2.7	x
SMILES	PAFAH2 inh	LYPLA2 inh	pPAFAH inh	PAFAH1B2 inh	LYPLA1 counter	PAFAH1B3 FP inh	PAFAH2 FP conf
CCCN(CCC)S(=O)(=O)c1ccc(C(=O)Nc2nc3c(s2)CCc2ccccc2-3)cc1	-7.4	1.7	0.0	5.1	-3.6	-0.3	x
CCN(CC)c1ccc(S(=O)(=O)N2CCOCC2)cc1NC(=O)COC(=O)COc1ccccc1C	1.3	-0.8	2.7	-7.8	-1.1	-1.4	x
O=C(c1ccc(Oc2ccc(C(F)(F)F)cc2[N+](=O)[O-])cc1)N1CCOCC1	34.4*	6.2	2.0	-4.8	1.8	5.2	27.3
Cc1ccc2cc(CCNC(=O)c3ccc(C)c([N+](=O)[O-])c3)c(=O)[nH]c2c1	4.4	1.3	0.6	6.0	-0.7	3.5	x
Cc1ccc(CNC(=O)C2CCCN(S(=O)(=O)c3cccc4nonc34)C2)cc1 (stereo unspecified)	9.1	-4.3	-2.4	0.7	-3.6	-4.3	x
N#CC1(NC(=O)COC(=O)C23CC4CC(CC(O)(C4)C2)C3)CCCCC1	48.2*	1.1	7.6	3.7	7.9	9.1	44.9*
N/C(=N\OC(=O)c1ccc2c(c1)OCO2)c1cccc(Br)c1	54.7*	-1.3	0.2	-0.7	-0.8	1.9	49.2*
Cc1c(Cl)ccc2c1NC(=O)[C@]21N[C@@H](CCC(N)=O)[C@H]2C(=O)N(c3ccc(F)cc3)C(=O)[C@H]21	3.4	-2.4	13.3	0.1	3.2	14.0	x
O=[N+]([O-])c1ccccc1S(=O)(=O)Nc1ccc(S(=O)(=O)Nc2nccs2)cc1	3.0	-1.8	8.3	1.6	0.9	15.4	x
NC(=O)COC(=O)c1ccccc1SCC(=O)NC1CCCCCC1	61.4*	0.8	4.0	-2.3	2.4	1.2	49.5*
COc1ccc(NC(=O)N2CCCC(c3nc(-c4ccc(OC)cc4)no3)C2)cc1 (stereo unspecified)	8.2	4.2	8.6	1.8	-4.0	-6.1	x
COc1ccc(CCNC(=O)COC(=O)COc2ccc(Cl)cc2)cc1OC	-0.4	2.4	7.0	5.6	-1.7	6.0	x
Cc1ccc(S(=O)(=O)N2CCOCC2)cc1C(=O)OCc1nnc(-c2ccccc2)o1	2.3	4.0	2.2	4.4	-2.5	-1.0	x
O=c1cc(O)c2ccc(O)cc2o1	-1.4	-0.6	23.2	-3.0	2.7	6.2	x
O=C(CN1CC(c2ccccc2)CC1=O)Nc1ccc2c(c1)OCO2 (stereo unspecified)	31.9*	3.7	2.5	0.0	3.5	-6.2	13.8
O=C(COC(=O)CC1CCCC1)Nc1cccc(F)c1	81.4*	6.9	20.6	-4.2	0.4	-1.5	81.3*
O=C(COC(=O)c1ccco1)NCCc1ccc(Cl)cc1	48.7*	3.0	-1.6	6.6	0.4	8.2	30.7*
C=CCOc1ccc(/C=C/C(=O)OCC(=O)NCC2CCCCC2)cc1	68.0*	0.6	7.6	-1.2	-2.1	2.2	66.2*
O=C(/C=C/c1cccc(Br)c1)N1CCN(c2cccc(C(F)(F)F)c2)CC1	0.7	-0.7	5.8	-2.5	-7.4	4.9	x
COc1ccc(NC2CC(=O)N(c3cccc(C)c3)C2=O)cc1 (stereo unspecified)	47.2*	-0.6	4.1	1.3	0.6	5.4	-2.0
